Experimental findings from PubChem BioAssay (NCI) are described below.

The test system of this assay is HL-60(TB) leukemia. The assay can be described thus: NCI-60 one-dose screen, 48 h (100 = growth as untreated, 0 = no growth, -100 = all killed). The settings on record: 10 µM unless noted.

This is part of a sample that, as a whole, favours compounds with a hit. Of some 83,000 tested, about 20% had one in any assay.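 Note: values are percent growth. 100 is the growth of untreated cells, values between 100 and 0 indicate rising inhibition; between -100 and 0 indicates cell death.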 A number with no mark means an inactive call. Activity calls are given as the source filed them. How the source made its calls: active means growth percent below 10; inactive means the rest.

For the compound `Cc1[nH]n(C(N)=S)c(=O)c1N=Nc1ccc(S(=O)(=O)Nc2ccncn2)cc1`, the growth was 103%. Regarding `CCCC(CCC)NCC(O)c1cc(-c2ccc(C(F)(F)F)cc2)nc(C(F)(F)F)c1` (centres undefined), the growth is -46.3% (active).

On to `CCN(CC)Cc1cc(Nc2cc(C(F)(F)F)c(C#N)c3nc4ccccc4n23)ccc1O`, for which the growth is -10.9% (active). For `O=C(CCCCCCCn1cc(-c2cccnc2)nn1)Nc1ccccc1-c1ccccc1`, the growth is 45.7%. Under `COc1ccc(C2CC(c3ccc(OC)cc3OC)=NN2c2ccc(S(N)(=O)=O)cc2)cc1` (centres undefined) stands 61.2%; under `Cc1c(CC(=S)N2CCOCC2)nnn1-c1cccc(C(F)(F)F)c1`, 100%. Under `Cc1ccc(NC(=O)N/C(N)=N/c2nc(=O)c3ccccc3s2)cc1` stands 33.7%; under `COc1cccc2c(=O)c3c(sc12)c(NCCCNCCO)nc1ccccc13`, 59.8%; under `CC/C=C1/C(=O)C=C[C@@H]1C/C=C\CCCC(=O)O`, 52.1%. Regarding `NC(CO)(CO)c1ccccc1`, the growth is 119%.

On to `CCCCN(CCCC)C(=N)c1ccnc2ccccc12`, for which the growth is 64.8%. The figure for `N/C(=N\C(N)=N\c1nc2ccccc2s1)c1cnccn1` is 0.412% (active); for `CCCC(=O)OCC1OC(n2cnc3c(=S)nc[nH]c32)C(OC(=O)CCC)C1OC(=O)CCC` (centres undefined) it is 32.1%; for `COc1ccc(-c2nnc(COc3ccc(NC(=O)Nc4cc(C(F)(F)F)cc(C(F)(F)F)c4)cc3F)o2)cc1` it is -17.2% (active).

On to `N#CSCC1CC(O)(c2ccccc2)CC(c2ccc(F)cc2)O1` (centres undefined), for which the growth was -38.7% (active).

With `c1ccc(OCCC[P+](c2ccccc2)(c2ccccc2)c2ccccc2)cc1`, the growth is -57.3% (active). Under `O=S(=O)(NCCCNc1nccc(-c2c(-c3cccc(F)c3)nc3sccn23)n1)c1cccc(F)c1` stands 40.5%. For the compound `CCCCCN(CCCCC)C(C)C(O)c1ccc2cc(Cl)c3ccccc3c2c1` (centres undefined), the growth was 105%.

As to `Nc1ccc(F)cc1F`, the growth is 97.9%. Under `N=C1c2nc3n(c2C(=O)c2nc4n(c21)CCCC4)CCCC3` stands 96.3%; under `COc1ccc2c(c1OC)OCC(CN(C)C)C2=O` (centres undefined), 40.1%; under `FC(F)(F)Oc1cccc(-c2cc(NCCCCCCNc3cc(-c4cccc(OC(F)(F)F)c4)nc4ccc(N5CCCC5)cc34)c3cc(N4CCCC4)ccc3n2)c1`, 21.7%. The figure for `COc1ccccc1-n1c(-c2sc(NC(C)=O)nc2C)n[nH]c1=S` is 101%; for `O=C(/C(=N/O)S(=O)(=O)c1ccccc1)c1cccs1` it is 90.9%; for `C[C@H](C(=O)Nc1ccc(S(N)(=O)=O)cc1)S(=O)(=O)c1ccccc1` it is 101%. Under `O=Cc1ncc(-c2ccc(C(F)(F)F)cc2)c(NC2CCCCCC2)n1` stands -50.6% [100 µM] (active); under `COc1cc(-c2nn(-c3cccc(NC(=O)CCN4CCN(Cc5ccccc5)CC4)c3)cc2-c2ccncc2)ccc1Cl`, -5.82% (active). On to `Cc1ccc(-c2cc3nc(C(Cl)Cl)nc(-c4cccnc4)n3n2)cc1`, for which the growth was 10.5%. `COc1ccc(/C(C#N)=C/c2cc(OC)c(OC)c(OC)c2)cc1`: the growth is 14.8%.
